# Measurements reported in PubChem BioAssay AID1159580 (chemical genetic matrix, 2015).
# The campaign covered roughly 5,500 compounds. About 2,000 (36%) were called active. Inconclusive results (about 18%) are left out. The list shows a part of the results. Unmarked numbers belong to inactive results. Rule as the data show it: active = normalized growth mostly below about 0.91 (no sharp cut-off); inconclusive = no clear call, values can overlap the other calls; inactive = mostly above about 0.92.
# Test: chemical genetic growth profiling, strain panel (AID 1159580);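 also: tested at 20 µM; growth read once vehicle control cultures reached saturation at 30 °C; 1 = growth at the plate median or of vehicle wells; lower values mean less growth of the strain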
# Conditions: S. cerevisiae deletion strains, growth OD
# [1] = locus YAR019C, strain CDC15, hits give low values
# [2] = locus YBL105C, strain PKC1, hits give low values
# [3] = locus YBR135W, strain CKS1, hits give low values
# [4] = locus YBR136W, strain MEC1, hits give low values
# [5] = locus YBR160W, strain CDC28, hits give low values
# [6] = locus YDL017W, strain CDC7, hits give low values
# [7] = locus YDL028C, strain MPS1, hits give low values
# [8] = locus YDL101C, strain DUN1, hits give low values
# [9] = locus YDL108W, strain KIN28, hits give low values
# [10] = locus YDL132W, strain cdc53, hits give low values
# [11] = locus YDL214C, strain PRR2, hits give low values
# [12] = locus YDR052C, strain DBF4, hits give low values
# [13] = locus YDR054C, strain cdc34, hits give low values
# [14] = locus YDR226W, strain ADK1, hits give low values
# [15] = locus YDR477W, strain SNF1, hits give low values
# [16] = locus YER123W, strain YCK3, hits give low values
# [17] = locus YER133W, strain GLC7, hits give low values
# [18] = locus YFL009W, strain cdc4, hits give low values
# [19] = locus YFL029C, strain CAK1, hits give low values
# [20] = locus YFR003C, strain YPI1, hits give low values
# [21] = locus YFR019W, strain FAB1, hits give low values
# [22] = locus YFR028C, strain CDC14, hits give low values
# [23] = locus YGR040W, strain KSS1, hits give low values
# [24] = locus YGR052W, strain FMP48, hits give low values
# [25] = locus YGR092W, strain DBF2, hits give low values
# [26] = locus YHR030C, strain SLT2, hits give low values
# [27] = locus YHR079C, strain IRE1, hits give low values
# [28] = locus YHR082C, strain KSP1, hits give low values
# [29] = locus YHR205W, strain SCH9, hits give low values
# [30] = locus YIL147C, strain SLN1, hits give low values
# [31] = locus YJL095W, strain BCK1, hits give low values
# [32] = locus YJL128C, strain PBS2, hits give low values
# [33] = locus YJL157C, strain FAR1, hits give low values
# [34] = locus YJR016C, strain ILV3, hits give low values
# [35] = locus YJR066W, strain TOR1 (second series), hits give low values
# [36] = locus YJR066W, strain TOR1, hits give low values
# [37] = locus YKL048C, strain ELM1, hits give low values
# [38] = locus YKL067W, strain YNK1, hits give low values
# [39] = locus YKL101W, strain HSL1, hits give low values
# [40] = locus YKL193C, strain SDS22, hits give low values
# [41] = locus YKL203C, strain TOR2, hits give low values
# [42] = locus YLR113W, strain HOG1, hits give low values
# [43] = locus YLR133W, strain CKI1, hits give low values
# [44] = locus YLR403W, strain SFP1, hits give low values
# [45] = locus YML070W, strain DAK1, hits give low values
# [46] = locus YMR001C, strain CDC5, hits give low values
# [47] = locus YMR205C, strain PFK2 (second series), hits give low values
# [48] = locus YMR277W, strain FCP1, hits give low values
# [49] = locus YNL006W, strain LST8, hits give low values
# [50] = locus YNL020C, strain ARK1, hits give low values
# [51] = locus YNL161W, strain CBK1, hits give low values
# [52] = locus YNL183C, strain NPR1, hits give low values
# [53] = locus YNL207W, strain RIO2, hits give low values
# [54] = locus YNL222W, strain SSU72, hits give low values
# [55] = locus YNL307C, strain MCK1 (second series), hits give low values
# [56] = locus YOL078W, strain AVO1, hits give low values
# [57] = locus YOL136C, strain PFK27, hits give low values
# [58] = locus YOR061W, strain CKA2, hits give low values
# [59] = locus YOR119C, strain RIO1, hits give low values
# [60] = locus YOR231W, strain MKK1, hits give low values
# [61] = locus YOR329C, strain SCD5, hits give low values
# [62] = locus YPL031C, strain PHO85, hits give low values
# [63] = locus YPL153C, strain RAD53, hits give low values
# [64] = locus YPL204W, strain HRR25, hits give low values
# [65] = locus YPL209C, strain IPL1, hits give low values
# [66] = locus YPL256C, strain CLN2, hits give low values
# [67] = locus YPR025C, strain CCL1, hits give low values
# [68] = locus YPR106W, strain ISR1, hits give low values
# [69] = locus YPR111W, strain DBF20, hits give low values
# [70] = strain NNK1, hits give low values
# [71] = strain TSCII, hits give low values
smiles,measurement,setting,value
FC(F)(F)c1ccc(N2CCc3ccccc3C2)c(NC(=S)Nc2cc(Cl)cc(Cl)c2)c1,normalized growth,[1],0.972
same,normalized growth,[2],0.981
same,normalized growth,[3],0.978
same,normalized growth,[4],0.997
same,normalized growth,[5],0.989
same,normalized growth,[6],0.982
same,normalized growth,[7],0.987
same,normalized growth,[8],0.978
same,normalized growth,[9],0.998
same,normalized growth,[10],0.985
same,normalized growth,[11],0.924
same,normalized growth,[12],0.98
same,normalized growth,[13],0.969
same,normalized growth,[14],0.99
same,normalized growth,[15],0.937
same,normalized growth,[16],0.908
same,normalized growth,[17],0.939
same,normalized growth,[18],0.983
same,normalized growth,[19],0.975
same,normalized growth,[20],0.993
same,normalized growth,[21],0.957
same,normalized growth,[22],0.971
same,normalized growth,[23],0.939
same,normalized growth,[24],1.01
same,normalized growth,[25],0.869
same,normalized growth,[26],1.15
same,normalized growth,[27],1.06
same,normalized growth,[28],1
same,normalized growth,[29],0.962
same,normalized growth,[30],0.993
same,normalized growth,[31],1.02
same,normalized growth,[32],0.968
same,normalized growth,[33],0.908
same,normalized growth,[34],0.985
same,normalized growth,[35],0.899
same,normalized growth,[36],1.02
same,normalized growth,[37],0.963
same,normalized growth,[38],0.931
same,normalized growth,[39],0.959
same,normalized growth,[40],0.974
same,normalized growth,[41],1.02
same,normalized growth,[42],1.03
same,normalized growth,[43],0.936
same,normalized growth,[44],0.945
same,normalized growth,[45],0.938
same,normalized growth,[46],0.969
same,normalized growth,[47],0.947
same,normalized growth,[48],0.972
same,normalized growth,[49],0.984
same,normalized growth,[50],0.934
same,normalized growth,[51],0.978
same,normalized growth,[52],1.03
same,normalized growth,[53],0.979
same,normalized growth,[54],0.979
same,normalized growth,[55],0.941
same,normalized growth,[56],0.976
same,normalized growth,[57],0.956
same,normalized growth,[58],0.908
same,normalized growth,[59],0.98
same,normalized growth,[60],1.01
same,normalized growth,[61],0.985
same,normalized growth,[62],0.929
same,normalized growth,[63],0.931
same,normalized growth,[64],0.939
same,normalized growth,[65],0.982
same,normalized growth,[66],1.07
same,normalized growth,[67],0.967
same,normalized growth,[68],0.982
same,normalized growth,[69],0.985
same,normalized growth,[70],0.991
same,normalized growth,[71],0.972
FC(F)(F)c1cccc(NC(=S)NN=C2CCCCCC2)c1,normalized growth,[1],0.978
same,normalized growth,[2],0.983
same,normalized growth,[3],0.994
same,normalized growth,[4],0.987
same,normalized growth,[5],0.991
same,normalized growth,[6],0.983
same,normalized growth,[7],0.997
same,normalized growth,[8],0.984
same,normalized growth,[9],1
same,normalized growth,[10],0.989
same,normalized growth,[11],0.909
same,normalized growth,[12],0.982
same,normalized growth,[13],0.966
same,normalized growth,[14],0.978
same,normalized growth,[15],0.91
same,normalized growth,[16],0.831
same,normalized growth,[17],0.892
same,normalized growth,[18],0.986
same,normalized growth,[19],0.983
same,normalized growth,[20],0.989
same,normalized growth,[21],0.946
same,normalized growth,[22],0.992
same,normalized growth,[23],0.914
same,normalized growth,[24],0.924
same,normalized growth,[25],0.823
same,normalized growth,[26],0.846 (active)
same,normalized growth,[27],0.81
same,normalized growth,[28],0.997
same,normalized growth,[29],0.914
same,normalized growth,[30],0.987
same,normalized growth,[31],0.887
same,normalized growth,[32],0.98
same,normalized growth,[33],0.869
same,normalized growth,[34],0.993
same,normalized growth,[35],0.827
same,normalized growth,[36],0.907
same,normalized growth,[37],0.949
same,normalized growth,[38],0.92
same,normalized growth,[39],0.928
same,normalized growth,[40],0.986
same,normalized growth,[41],0.936
same,normalized growth,[42],0.811 (active)
same,normalized growth,[43],0.921
same,normalized growth,[44],0.882
same,normalized growth,[45],0.897
same,normalized growth,[46],0.979
same,normalized growth,[47],0.936
same,normalized growth,[48],0.988
same,normalized growth,[49],0.986
same,normalized growth,[50],0.902
same,normalized growth,[51],0.987
same,normalized growth,[52],0.949
same,normalized growth,[53],0.98
same,normalized growth,[54],1
same,normalized growth,[55],0.798
same,normalized growth,[56],0.994
same,normalized growth,[57],0.896
same,normalized growth,[58],0.862
same,normalized growth,[59],0.973
same,normalized growth,[60],0.828
same,normalized growth,[61],0.988
same,normalized growth,[62],0.884
same,normalized growth,[63],0.872
same,normalized growth,[64],0.838
same,normalized growth,[65],0.988
same,normalized growth,[66],0.84 (active)
same,normalized growth,[67],0.995
same,normalized growth,[68],0.994
same,normalized growth,[69],0.984
same,normalized growth,[70],1
same,normalized growth,[71],0.982
